Our source for the composite z-score and z-score values is PubChem BioAssay.

Test [1] is described as follows: small molecules captured by biotinylated probe aFSTL3 – biochemical, small-molecule microarray, fluorescence 635/667, stem cell growth factor project, primary screen (AID 1064).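 Note: measures binding of the biotinylated anti-FSTL3 antibody to printed compounds.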 The following applies: higher = more signal.
Test [2] in a line: binders from COS7 lysate, DM2A8 probe, primary screen, torsin A project, cell lysate, small-molecule microarray, fluorescence 635/667 (AID 1065). Particulars: higher = more signal, COS7 lysate expressing mutant human TOR1A.
Test [3] is described as follows: small molecules captured by biotinylated probe aFGF2 – biochemical, small-molecule microarray, fluorescence 635/667, stem cell growth factor project, primary screen (AID 1067).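 Note: measures binding of biotinylated aFGF2 protein to printed compounds on slides; z-score merges feature fluorescence and signal-to-noise across triplicate slides.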 The following applies: higher = more signal.
Test [4] is described as follows: small molecules captured by biotinylated probe aFGF10 – biochemical, small-molecule microarray, fluorescence 635/667, stem cell growth factor project, primary screen (AID 1071).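 Note: score merges 667 nm spot intensity and signal to noise from triplicate slides.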 The following applies: higher = more signal.
For test [5], the target named is Neurogenic locus notch homolog protein 2 (Homo sapiens) (UniProt Q04721). Briefly: small molecules binding Notch2 protein – biochemical, small-molecule microarray, 635 nm fluorescence, stem cell growth factors, primary screen (AID 1073). The following applies: higher = more signal.
Test [6] concerns the target Pro-neuregulin-1, membrane-bound isoform (Homo sapiens) (UniProt Q02297). Briefly: small molecules binding neuregulin-1 protein – biochemical, small-molecule microarray, fluorescence 635/667, psychiatric disease protein project, primary screen (AID 1075).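 Note: score combines 667 nm spot fluorescence with signal to noise.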 Particulars: NRG1 binding, 635 nm fluorescence, higher = more signal.
The test system of test [7] is Neuregulin-1 EGF-like domain. Description: small molecules binding NRG1 EGF domain – biochemical, small-molecule microarray, 635 nm fluorescence, primary screen (AID 1081).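 Note: binding of the protein to compounds printed on small-molecule microarray slides.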 Particulars: higher = more signal.
A short description of test [8]: FRG1 expression reporter modulators in myotubes – cell-based, C2C12 myotubes, firefly/Renilla luciferase, luminescence, FRG1 inhibition for FSHD, primary screen (AID 1084). The following applies: FRG1 promoter luciferase, higher = more signal, called active from +8 up or from −8 down.
A short description of test [9]: small molecules captured by biotinylated probe aFST – biochemical, small-molecule microarray, fluorescence 635/667, stem cell growth factor project, primary screen (AID 1086).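 Note: score merges 667 nm fluorescence with signal-to-noise of each printed compound spot.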 The following applies: higher = more signal.
The nature of test [10]: binders of probe aHhip on microarray, primary screen, stem cell growth factor project, biochemical, small-molecule microarray, fluorescence 635/667 (AID 1087).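 Note: score merges spot fluorescence at 667nm with spot signal to noise ratio.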 Particulars: higher = more signal.
For test [11], the system named is PRMT1 (protein arginine N-methyltransferase 1). Description: small molecules binding arginine methyltransferase PRMT1 – biochemical, small-molecule microarray, 635 nm fluorescence, primary screen (AID 1088).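 Note: binding of Prmt1 protein to compounds spotted on small-molecule microarray slides.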 The following applies: higher = more signal.
Test [12] is described as follows: growth effects on S. cerevisiae YJM789 – YJM789 clinical isolate, OD600, 24 h, basal, primary screen (AID 1089).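 Note: growth of clinical yeast isolate S. cerevisiae YJM 789 seeded 1000 cells per well; test concentration not given here.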 Particulars: higher = more signal, called active from +8 up or from −8 down.
Test [13] in a line: S. pombe growth modifiers, basal conditions – strain 972, OD600, 24 h, no modulator, primary screen (AID 1090).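 Note: basal condition with compound alone and no growth modifier present; test concentration not given here.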 Particulars: S. pombe 972 growth, higher = more signal, called active from +8 up or from −8 down.
Test [14] in a line: budding yeast growth modifiers under rapamycin – strain BY4716, OD600, 96 h, primary screen (AID 1091). Note: test concentration not given here. Particulars: S. cerevisiae BY4716 + rapamycin, higher = more signal, called active from +8 up or from −8 down.
Test [15] deals with Torsin-1A-interacting protein 2 (Homo sapiens) (UniProt Q8NFQ8). Briefly: small molecules binding lysate-expressed LULL1 – cell lysate, human LULL1 lysate, 635/667 nm fluorescence, primary screen (AID 1092).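 Note: probe is lysate of COS7 cells overexpressing human LULL1; score merges per-feature 667 nm fluorescence with signal-to-noise.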 Particulars: small-molecule microarray, hLULL1 lysate binding, 635 nm fluorescence; higher = more signal.
Torsin-1A-interacting protein 2 (Homo sapiens), sequence (Q8NFQ8 whole entry, looked up): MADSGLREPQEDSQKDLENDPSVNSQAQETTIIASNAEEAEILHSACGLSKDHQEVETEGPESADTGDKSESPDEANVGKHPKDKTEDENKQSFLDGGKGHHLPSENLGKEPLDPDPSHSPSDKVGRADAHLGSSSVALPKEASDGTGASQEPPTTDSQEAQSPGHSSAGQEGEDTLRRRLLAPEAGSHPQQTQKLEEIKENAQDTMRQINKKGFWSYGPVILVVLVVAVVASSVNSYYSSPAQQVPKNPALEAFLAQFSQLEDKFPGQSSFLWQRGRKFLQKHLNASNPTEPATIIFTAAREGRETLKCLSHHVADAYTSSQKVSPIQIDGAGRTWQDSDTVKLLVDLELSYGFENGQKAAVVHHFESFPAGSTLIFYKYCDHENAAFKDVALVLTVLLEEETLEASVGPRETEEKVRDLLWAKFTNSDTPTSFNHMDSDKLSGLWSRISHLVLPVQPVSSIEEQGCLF
Test [16] can be described thus: optical density change of DRC41 E. coli – strain DRC41, OD650, 24 h, E. coli filamentation project, primary screen (AID 1093).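 Note: MC1000 strain lacking acrAB efflux and sulA so SOS filamentation is blocked; test concentration not given here.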 The following applies: E. coli DRC41 growth, higher = more signal, called active from +8 up or from −8 down.
Test [17] can be described thus: probe aLefty2 binding to arrayed compounds – biochemical, biotinylated probe, 635/667 nm fluorescence, primary screen (AID 1094).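 Note: score merges spot fluorescence near 667 nm with spot signal-to-noise ratio.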 Particulars: small-molecule microarray, higher = more signal.
The test system of test [18] is Noggin (protein binding on small-molecule microarray). Description: small molecules binding Noggin protein – biochemical, 635/667 nm fluorescence, primary screen (AID 1095).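 Note: score merges 667 nm feature fluorescence with signal to noise over triplicate slides.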 Particulars: 635 nm fluorescence, higher = more signal.
Test [19] concerns the target Neurogenic locus notch homolog protein 3 (Homo sapiens) (UniProt Q9UM47). Briefly: small molecules binding NOTCH3 protein – biochemical, 635/667 nm fluorescence, primary screen (AID 1096). The following applies: small-molecule microarray, 635 nm fluorescence, higher = more signal.
Test [20] in a line: probe aEGFR binding to arrayed compounds – biochemical, biotinylated probe, 635/667 nm fluorescence, primary screen (AID 1097).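 Note: probe is a biotinylated anti-EGFR antibody binding compounds printed on slides; score combines fluorescence near 667 nm and signal to noise of each spot.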 Particulars: small-molecule microarray, higher = more signal.

The source made the active and inactive calls.

Neurogenic locus notch homolog protein 3 (Homo sapiens), sequence (Q9UM47 whole entry, looked up): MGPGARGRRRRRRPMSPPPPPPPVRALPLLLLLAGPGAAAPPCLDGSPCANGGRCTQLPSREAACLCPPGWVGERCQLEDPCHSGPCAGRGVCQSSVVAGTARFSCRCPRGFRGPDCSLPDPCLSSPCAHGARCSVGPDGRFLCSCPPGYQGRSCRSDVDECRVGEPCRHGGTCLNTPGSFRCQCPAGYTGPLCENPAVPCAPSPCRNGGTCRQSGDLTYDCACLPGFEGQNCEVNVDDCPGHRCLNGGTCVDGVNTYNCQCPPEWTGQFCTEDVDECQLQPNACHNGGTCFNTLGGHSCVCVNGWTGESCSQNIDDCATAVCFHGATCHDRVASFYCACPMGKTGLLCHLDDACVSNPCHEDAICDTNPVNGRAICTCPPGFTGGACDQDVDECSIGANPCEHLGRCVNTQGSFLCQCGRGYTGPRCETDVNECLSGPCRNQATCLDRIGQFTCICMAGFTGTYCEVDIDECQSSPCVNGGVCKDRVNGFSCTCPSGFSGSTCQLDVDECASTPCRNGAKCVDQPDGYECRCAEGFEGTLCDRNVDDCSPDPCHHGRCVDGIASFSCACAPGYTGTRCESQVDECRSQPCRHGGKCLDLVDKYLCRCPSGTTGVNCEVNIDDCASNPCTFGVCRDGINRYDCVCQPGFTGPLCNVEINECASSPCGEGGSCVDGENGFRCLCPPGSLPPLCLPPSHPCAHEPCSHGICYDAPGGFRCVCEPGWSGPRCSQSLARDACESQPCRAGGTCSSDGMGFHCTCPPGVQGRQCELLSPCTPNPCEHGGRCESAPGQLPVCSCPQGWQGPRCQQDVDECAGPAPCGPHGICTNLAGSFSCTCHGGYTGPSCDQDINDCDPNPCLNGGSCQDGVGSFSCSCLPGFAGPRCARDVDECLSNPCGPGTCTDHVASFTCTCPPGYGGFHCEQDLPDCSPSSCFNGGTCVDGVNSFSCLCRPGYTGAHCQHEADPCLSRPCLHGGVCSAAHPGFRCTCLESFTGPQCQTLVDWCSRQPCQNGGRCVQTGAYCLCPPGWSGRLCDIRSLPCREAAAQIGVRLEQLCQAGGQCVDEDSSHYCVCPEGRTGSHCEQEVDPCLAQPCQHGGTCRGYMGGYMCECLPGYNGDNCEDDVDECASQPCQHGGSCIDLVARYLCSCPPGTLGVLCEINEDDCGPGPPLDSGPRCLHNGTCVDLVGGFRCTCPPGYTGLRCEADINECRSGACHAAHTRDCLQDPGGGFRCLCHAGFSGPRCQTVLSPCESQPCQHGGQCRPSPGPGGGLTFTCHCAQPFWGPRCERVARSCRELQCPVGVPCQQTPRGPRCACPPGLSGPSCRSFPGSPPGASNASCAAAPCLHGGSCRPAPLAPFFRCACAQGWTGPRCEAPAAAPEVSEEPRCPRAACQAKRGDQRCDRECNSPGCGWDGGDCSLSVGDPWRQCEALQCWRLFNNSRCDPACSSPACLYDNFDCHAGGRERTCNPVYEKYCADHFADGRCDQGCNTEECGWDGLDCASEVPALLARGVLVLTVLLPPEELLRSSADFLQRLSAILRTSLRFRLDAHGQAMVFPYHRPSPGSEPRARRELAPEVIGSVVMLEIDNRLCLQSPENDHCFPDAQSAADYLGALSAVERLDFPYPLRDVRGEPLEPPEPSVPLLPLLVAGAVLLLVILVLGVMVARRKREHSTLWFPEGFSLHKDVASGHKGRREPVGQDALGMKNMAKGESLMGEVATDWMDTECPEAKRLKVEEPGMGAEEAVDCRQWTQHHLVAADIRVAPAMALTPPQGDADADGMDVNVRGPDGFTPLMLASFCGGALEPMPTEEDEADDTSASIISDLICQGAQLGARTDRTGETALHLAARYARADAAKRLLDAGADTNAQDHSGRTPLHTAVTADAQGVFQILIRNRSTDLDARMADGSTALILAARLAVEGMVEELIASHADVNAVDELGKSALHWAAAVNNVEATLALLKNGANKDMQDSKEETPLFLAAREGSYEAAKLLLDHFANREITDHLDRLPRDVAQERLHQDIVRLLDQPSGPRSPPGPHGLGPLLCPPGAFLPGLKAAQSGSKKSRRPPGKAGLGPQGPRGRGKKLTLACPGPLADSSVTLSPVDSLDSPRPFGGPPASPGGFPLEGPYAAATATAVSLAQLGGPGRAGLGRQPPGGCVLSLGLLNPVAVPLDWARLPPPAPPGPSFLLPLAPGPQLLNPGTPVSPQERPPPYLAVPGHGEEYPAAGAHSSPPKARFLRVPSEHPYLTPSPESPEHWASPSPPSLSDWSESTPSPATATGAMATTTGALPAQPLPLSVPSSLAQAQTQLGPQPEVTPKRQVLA
Pro-neuregulin-1, membrane-bound isoform (Homo sapiens), sequence (Q02297 whole entry, looked up, the tested form may be a part, canonical isoform): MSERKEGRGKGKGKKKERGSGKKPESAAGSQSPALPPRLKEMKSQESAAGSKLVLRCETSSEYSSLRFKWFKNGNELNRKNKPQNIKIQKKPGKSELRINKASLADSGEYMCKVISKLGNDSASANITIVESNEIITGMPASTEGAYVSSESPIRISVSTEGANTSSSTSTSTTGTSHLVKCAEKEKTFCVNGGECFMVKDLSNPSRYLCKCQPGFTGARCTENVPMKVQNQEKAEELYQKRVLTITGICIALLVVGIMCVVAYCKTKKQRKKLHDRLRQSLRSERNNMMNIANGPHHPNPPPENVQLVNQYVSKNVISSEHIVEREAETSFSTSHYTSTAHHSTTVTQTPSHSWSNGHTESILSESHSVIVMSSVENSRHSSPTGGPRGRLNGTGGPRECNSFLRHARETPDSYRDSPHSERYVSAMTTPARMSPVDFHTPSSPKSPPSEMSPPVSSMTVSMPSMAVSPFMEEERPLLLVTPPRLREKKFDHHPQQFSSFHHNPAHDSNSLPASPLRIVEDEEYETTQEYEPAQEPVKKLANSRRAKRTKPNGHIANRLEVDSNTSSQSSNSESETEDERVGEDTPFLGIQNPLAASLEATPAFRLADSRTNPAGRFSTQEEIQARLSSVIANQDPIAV

For the molecule `COc1ccc([Si](C)(C)[C@H]2[C@H](CC(=O)N3Cc4ccccc4C[C@H]3CO)O[C@@]3(C(=O)N(Cc4ccc(N5C(=O)c6cccc7cccc5c67)cc4)c4ccccc43)[C@@H]2C)cc1`, the composite z-score is -0.0494 in test [1]; 0.245 in test [2]; -0.0953 in [3]; 0.329 in test [4]; 0.393 in [5]; 1.73 in test [6]. Besides, the composite z-score in [7] is 1.17; in test [9], 1.07; in test [10] it was 0.61; in test [11], 1.56; in [15], 2.7; in test [17] it was -0.178. The composite z-score in test [18] was 1.14; in test [19], 1.15; in test [20] it was -0.027. The z-score is -4.44 (inactive) in test [8]; -0.823 (inactive) in [12]; 1.17 (inactive) in test [13]; 2.88 (inactive) in [14]; 0.489 (inactive) in [16].

As to `CCOC(=O)C1=C[C@@H](C(C)(C)C)N(S(=O)(=O)c2ccc(C)cc2)[C@H]1c1cccc(Cl)c1`, the composite z-score was -0.308 in [1]; 0.314 in [2]; 0.0526 in [3]; 0.666 in [4]; 1.54 in test [5]; 0.831 in [6]. Further, the composite z-score in test [7] was 0.979; in test [9], 0.799; in test [10], -0.14; in [11], 1.4; in test [15] it was 2.81; in [17], 0.195. The composite z-score in [18] came to 1.04; in test [19], 1.08; in [20] it was 0.301. For the same molecule, the z-score in test [8] is -2.24 (inactive); in [12], 1.74 (inactive); in test [13] it was 2.35 (inactive); in [14] it was 3.04 (inactive); in test [16] it was -0.695 (inactive).

Take `CN(C)CCCNC(=O)[C@@H]1c2ccccc2C(=O)N(C2CCCCC2)[C@H]1c1ccc(CO)cc1`: the composite z-score is -0.537 in test [1]; 0.249 in test [2]; 0.0036 in [3]; 0.577 in test [4]; 1.57 in test [5]; 1.59 in [6]. Further, the composite z-score was 1.41 in test [7]; 0.434 in [9]; -0.131 in test [10]; 1.55 in [11]; 3.08 in [15]; -0.118 in [17]. In addition, the composite z-score in test [18] worked out at 0.98; in test [19], 1.03; in test [20], 0.251. Moreover, the z-score is -0.988 (inactive) in [8]; 0.154 (inactive) in test [12]; -1.13 (inactive) in [13]; -1.02 (inactive) in test [14]; 0.37 (inactive) in test [16].

Turning to `[N-]=[N+]=Nc1ccccc1C[C@@]1(C(=O)O)N=C(c2ccc(OCCCO)cc2)O[C@@H]1c1ccccc1N=[N+]=[N-]`, the composite z-score in [1] stood at 0.943; in test [2], 0.211; in test [3], 0.0171; in test [4], 0.325; in test [5], 1.37; in test [6], 1.95. The composite z-score is 1.21 in test [7]; 1.36 in test [9]; -0.283 in test [10]; 1.39 in [11]; 3.04 in [15]; 0.255 in test [17]. Besides, the composite z-score is -0.414 in test [18], 1.09 in test [19] and 0.0998 in test [20]. Besides, the z-score was -0.22 (inactive) in test [8]; -1.05 (inactive) in test [12]; -0.613 (inactive) in test [13]; -1.67 (inactive) in [14]; -0.679 (inactive) in test [16].

With `COCCOC(=O)N1C(=O)[C@@]2(c3cc(C#CC4(O)CCCCCC4)ccc31)[C@H](C(=O)N1CCN(c3ncccn3)CC1)[C@H]1C(=O)O[C@H](c3ccccc3)[C@H](c3ccccc3)N1[C@@H]2c1ccccc1OCCO`, the composite z-score in test [1] is -0.215; in test [2], 0.825; in [3], -0.0195; in test [4] it was 0.452; in test [5] it was 1.08; in [6], 0.239. Moreover, the composite z-score in test [7] is 1.05; in test [9], 0.474; in test [10], 0.0515; in [11], 1.2; in [15], 1.79; in test [17], -0.0795. Also, the composite z-score in test [18] was 1.04; in test [19], 1.08; in [20], 0.0436. In addition, the z-score in test [8] was 0.041 (inactive); in test [12], 2.56 (inactive); in [13], 2.26 (inactive); in [14] it was 7.55 (inactive); in test [16], -0.267 (inactive).
